Source: PubChem BioAssay (NCATS)
“And” between values parts separate entries of the source, which are not always exact repeats. Equal values may be shown once. Records with an inconclusive call do not appear. Where a call stands in place of a potency, no number is given. Values without a mark were called inactive. The source made the active and inactive calls. Unless noted, calls follow the shape of the dose curve; as a rule, active = well fitted curve in the direction sought with a large enough effect; inconclusive = small, poorly fitted or top-dose-only effect, or another doubt; inactive = no such curve, though single readings can be large; an effect the other way counts as inactive or inconclusive.

Columns and labels:
[1] = biological target: Cellular tumor antigen p53 (Homo sapiens) (UniProt P04637); experiment: Primary qHTS for small molecule compounds that upregulate eGFP-tagged delta133p53alpha (in N-terminal) cells. (AID 2060322); conditions: NCI-H358 eGFP-delta133p53alpha fluorescence, 24 h; activation: stronger effect = higher value;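 also: cells pre-induced with doxycycline then dosed without doxycycline; series mostly up to about 56 µM; nearly all actives have a fitted effect of over 75% in size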
Procedure, shortened: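 NCI-H358 cells pre-induced 24 h with 10 ng/ml doxycycline for eGFP-delta133p53alpha, plated dox-free and exposed 24 h at 37C to titrated compounds. Fixed, Hoechst-stained; gated GFP peak intensity by laser scanning cytometry, normalized to DMSO (0%) and 57.5 uM 5-azacytidine (100%).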

[2] = biological target: Cellular tumor antigen p53 (Homo sapiens) (UniProt P04637); experiment: Primary qHTS for small molecule compounds that upregulate eGFP-tagged delta133p53alpha (in C-terminal) cells. (AID 2060324)
Procedure, shortened: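 Doxycycline (100 ng/ml, 24 h) first induced the eGFP fusion in NCI-H358 C-terminal-tag cells. Washed-out cells then received titrated compounds for 24 h at 37 °C before paraformaldehyde fixation, Hoechst staining and cytometric GFP quantification.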

[3] = biological target: Aldehyde dehydrogenase, mitochondrial (Homo sapiens) (UniProt P05091); experiment: qHTS for Inhibitors of the Aldehyde Dehydrogenase Family (ALDH2) Validation screens (AID 2061302; active = well fitted inhibition curve with a large enough effect; title and protocol of this record describe different tests)
[4] = biological target: Aldehyde dehydrogenase, mitochondrial (Homo sapiens) (UniProt P05091); experiment: qHTS for Inhibitors of the Aldehyde Dehydrogenase Family (ALDH2) Primary screen (AID 2061308); also: nearly all actives have a fitted effect of over 55% in size
[5] = biological target: Retinaldehyde dehydrogenase 3 (Homo sapiens) (UniProt P47895); experiment: qHTS for Inhibitors of the Aldehyde Dehydrogenase Family (ALDH1A3) Validation screen (AID 2061312); also: nearly all actives have a fitted effect of over 45% in size
[6] = biological target: Retinaldehyde dehydrogenase 3 (Homo sapiens) (UniProt P47895); experiment: qHTS for Inhibitors of the Aldehyde Dehydrogenase Family (ALDH1A3) Primary screen (AID 2061315)
[7] = BET inhibitor-based combinations targeting novel dependencies in MECOM-rearranged (r) AML: SET-2 cell line (AID 2202231); conditions: SET-2 AML cells viability, CellTiter-Glo luminescence, 48 h; viability: stronger effect = lower value, concentration not given here; also: nearly all actives have a fitted effect of over 35% in size; also: potency is read from the fitted curve at half-maximal effect
Procedure, shortened: (§1)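 Each compound was tested at eleven concentrations on cells seeded at 500/well. After two days' incubation, ATP-based luminescence reported viability; responses relative to DMSO and blank wells yielded AUC and cell-line-centred Z-AUC.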

[8] = BET inhibitor-based combinations targeting novel dependencies in MECOM-rearranged (r) AML: MV-4-11 cell line (AID 2202233); also: nearly all actives have a fitted effect of over 45% in size; also: potency is read from the fitted curve at half-maximal effect
Procedure, shortened: (§2)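 First, 500 cells per well were seeded; next, drugs were pinned as 11-point doses; then plates sat 48 hr in the incubator; finally CellTiter-Glo was added and luminescence read, with AUC and Z-AUC computed.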

[9] = BET inhibitor-based combinations targeting novel dependencies in MECOM-rearranged (r) AML: HNT-34 cell line (AID 2202234); also: nearly all actives have a fitted effect of over 35% in size; also: potency is read from the fitted curve at half-maximal effect
Procedure, shortened: as §2

[10] = BET inhibitor-based combinations targeting novel dependencies in MECOM-rearranged (r) AML: UCSD-AML1 cell line (AID 2202235); also: nearly all actives have a fitted effect of over 40% in size; also: potency is read from the fitted curve at half-maximal effect
Procedure, shortened: as §2

[11] = BET inhibitor-based combinations targeting novel dependencies in MECOM-rearranged (r) AML: AML-191 cell line (AID 2202236; also: nearly all actives have a fitted effect of over 35% in size; also: potency is read from the fitted curve at half-maximal effect)
Procedure, shortened: as §1

[12] = BET inhibitor-based combinations targeting novel dependencies in MECOM-rearranged (r) AML: AML-194 cell line (AID 2202237; also: nearly all actives have a fitted effect of over 40% in size; also: potency is read from the fitted curve at half-maximal effect)
Procedure, shortened: as §1

[13] = BET inhibitor-based combinations targeting novel dependencies in MECOM-rearranged (r) AML: OCI-AML3 cell line (AID 2202232); conditions: Potency: OCI-AML3 viability; also: nearly all actives have a fitted effect of over 35% in size; also: potency is read from the fitted curve at half-maximal effect
Procedure, shortened: as §1

Cellular tumor antigen p53 (Homo sapiens), sequence (P04637 whole entry, looked up, the tested form may be a part): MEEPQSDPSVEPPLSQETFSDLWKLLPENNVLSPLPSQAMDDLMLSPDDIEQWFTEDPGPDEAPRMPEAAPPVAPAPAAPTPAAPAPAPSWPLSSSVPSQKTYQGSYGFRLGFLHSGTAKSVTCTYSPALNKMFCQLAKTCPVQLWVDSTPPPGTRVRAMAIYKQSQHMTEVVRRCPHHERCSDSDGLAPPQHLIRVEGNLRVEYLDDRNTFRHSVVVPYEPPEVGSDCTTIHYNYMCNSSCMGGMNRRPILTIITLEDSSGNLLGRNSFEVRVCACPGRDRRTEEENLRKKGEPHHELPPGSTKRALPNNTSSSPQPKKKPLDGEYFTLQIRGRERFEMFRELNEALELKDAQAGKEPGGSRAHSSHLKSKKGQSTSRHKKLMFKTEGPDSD

SMILES | activation [1] | Potency [2] | Potency [3] | Potency [4] | Potency [5] | Potency [6] | Potency [7] | Potency [8] | Potency [9] | Potency [10] | Potency [11] | Potency [12] | viability [7] [%] | Potency [13]
CCN(CC)CCNC(=O)c1cc(Cl)c(N)cc1OC | -1.69% and -0.477% and 10.5% | inactive | inactive | inactive | inactive | inactive | – | – | – | – | – | – | – | –
CS(=O)(=O)c1ccc(-n2nc(C(F)(F)F)cc2-c2ccc(F)cc2)cc1 | -27.4% and -11.6% | inactive | inactive | inactive | inactive | inactive | – | – | – | – | – | – | – | –
CC[C@]1(O)CC2CN(CCc3c([nH]c4ccccc34)[C@@](C(=O)OC)(c3cc4c(cc3OC)N(C)[C@H]3[C@@](O)(C(=O)OC)[C@H](OC(C)=O)[C@]5(CC)C=CCN6CC[C@]43[C@@H]65)C2)C1 (some centres not stated) | 4.91% | inactive | inactive | inactive | inactive | inactive | 742 nM (active) | 263 nM (active) | 209 nM (active) | 263 nM (active) | 296 nM (active) | 296 nM (active) | – | –
O=C(O)CCc1nc(-c2ccccc2)c(-c2ccccc2)o1 | -3.34% and -25.4% | inactive | inactive | inactive | inactive | inactive | – | – | – | – | – | – | – | –
c1cnc2cc3c(cc2n1)C1CNCC3C1 | -5.72% and -13.8% | inactive | inactive | inactive | inactive | inactive | – | inactive | inactive | inactive | inactive | inactive | 106 | inactive
Cc1nn(-c2ccccc2)c(C)c1/C=N/N1CCN(Cc2ccccc2)CC1 | -13.7% and -4.24% | inactive | inactive | inactive | inactive | inactive | – | – | – | – | – | – | – | –
O=C(O)CCc1ccc(NCc2cccc(Oc3ccccc3)c2)cc1 | -48.8% and -14.3% and -8.5% | inactive | inactive | inactive | inactive | inactive | – | inactive | inactive | – | – | inactive | 117 | –
CCCCc1ncc(/C=C(\Cc2cccs2)C(=O)O)n1Cc1ccc(C(=O)O)cc1 | -19.8% and -8.36% and -2.86% | inactive | inactive | inactive | – | inactive | – | – | – | – | – | – | – | –
COc1ccccc1N1CCN(CCN(C(=O)C2CCCCC2)c2ccccn2)CC1 | -36.9% and -0.333% and -10.7% | inactive | inactive | inactive | inactive | inactive | – | – | – | inactive | inactive | inactive | – | inactive
O=[N+]([O-])c1ccc(-c2nc(-c3ccc(F)cc3)c(-c3ccncc3)[nH]2)cc1 | 47.4% | inactive | inactive | inactive | inactive | inactive | – | 16600 nM (active) | inactive | inactive | inactive | inactive | 106 | inactive
N[C@@H](CC(=O)O)C(=O)O | -3.52% | inactive | inactive | – | inactive | – | – | – | – | – | – | – | – | –
COC(=O)C1=CO[C@@H](O)[C@@H]2C(CO)=CC[C@H]12 | 8.04% | inactive | inactive | inactive | inactive | inactive | – | – | – | – | – | – | – | –
CC(=O)NC[C@H]1CN(c2ccc(N3CCOCC3)c(F)c2)C(=O)O1 | 20.9% and -21.5% and 0.955% | inactive | inactive | inactive | inactive | inactive | – | inactive | inactive | – | inactive | inactive | – | inactive
CN(C)CC[C@@H](c1ccc(Cl)cc1)c1ccccn1 | -9.6% and -8.57% | inactive | inactive | – | inactive | – | – | – | – | – | – | – | – | –
CCCCCCC/C=C\CCCCCCCCC(=O)O | -38.4% | inactive | inactive | – | inactive | – | – | – | – | – | – | – | – | –
Fc1ccc2[nH]c(CN3CCN(c4ccccn4)CC3)cc2c1 | -0.955% | inactive | inactive | inactive | inactive | inactive | – | – | – | – | – | – | – | –
O=C1NC(=O)/C(=C/c2ccc3c(c2)OC(F)(F)O3)S1 | -0.772% and -0.477% | inactive | inactive | inactive | – | inactive | – | – | – | – | – | – | – | –
CCNC(=O)N1CCN(CCCC(c2ccc(F)cc2)c2ccc(F)cc2)CC1 | -22% and -43.5% | inactive | inactive | – | inactive | – | – | – | – | – | – | – | – | –
CCc1cncnc1N1CCN(Cc2nc3ccc(C(F)(F)F)cc3[nH]2)CC1 | -18% and -36.7% and 26.8% | inactive | inactive | inactive | inactive | inactive | 14800 nM (active) | 18600 nM (active) | – | inactive | 13200 nM (active) | – | – | 11800 nM (active)
